# aSyn 5UTR act: Activators working through SNCA 5'UTR binding (MLPCN). alpha-synuclein 5'UTR reporter, activators screen. activity score, % (tested at 7.5 µM), hits read low. 300,000 compounds, 7.1% hits. AID 1814; in the data active = activity score below about -60%
# A number is an active result; i = inactive. Only a sample is shown.
SMILES,aSyn 5UTR act
Cc1ccccc1C(=O)NCC(=O)c1ccccc1,-135
O=C(Nc1cccc(-c2cn3ccccc3n2)c1)c1cnccn1,-87.3
CC(C)(C)c1ccc(C(=O)Nc2ccc(Cl)cc2)cc1,-109.9
O=C(c1cccs1)N1CCC(c2ccccc2)C1 (stereo not given),-140
COc1cccc(C(=O)/C=C/Nc2ccc(NC(C)=O)cc2)c1,-125
O=[N+]([O-])c1nn(-c2ccc3c(c2)OCCO3)n(O)c1=NC1CCCCC1,-64.5
O=C(N/N=C/c1ccc[nH]1)c1ccc(COc2cccc3cccnc23)cc1,i
CCN(CC)c1ccc(N=Cc2c(C)[nH]c3ccccc23)cc1,i
Brc1ccccc1OCCCn1cnc2ccccc21,-93
Cc1ccc(NC(=O)c2ccc3snnc3c2)cc1C,-165
Cc1cc(/C=c2\sc3nc4ccccc4n3c2=O)c(C)n1-c1ccc(C(=O)O)cc1,-62
COc1ccc(-c2nc(CS(=O)CC(=O)NCCCN3CCCC(C)C3)c(C)o2)cc1OC (stereo not given),-101.0
Cc1ccc(C(=O)O/N=C(\N)c2ccccn2)c(C)c1,i
N/C(=N\OC(=O)c1ccc2ccccc2c1)c1cccc([N+](=O)[O-])c1,-67
COc1ccc2c(c1)S/C(=C\C(=O)c1ccncc1)N2C,-165
CCCC1=[N+](CC(=O)c2ccccc2)CCn2c(C)ccc21,-74.3
COc1ccc(C(=O)Nc2cc(C)c(NC(=O)c3ccccn3)cn2)cc1,-78
Fc1ccccc1Nc1n[nH]c(=S)s1,-64
Cc1ccc(C(=O)O/N=C(\N)Cc2cccs2)c(Cl)c1,-73
CC(C)(C)NC(=S)NNC(=O)c1ccc2ncccc2c1,-134
Clc1ccc(COc2ccccc2-c2ccnc3ncnn23)cc1,-75
OCCNc1c2ccccc2nc2c(F)c(F)c(F)c(F)c12,-83.6
Cc1ccc(-n2nc3c(N4CCC(C(=O)NCCc5ccccc5C)CC4)nnc(C)c3c2C)cc1,i
O=C(NCc1cccnc1)Nc1ccc(Br)cc1,-79.2
O=c1c(-c2ccc(Cl)cc2)cnc2n1CCS2,-83.5
SMILES,aSyn 5UTR act
Cc1nc2c(ccc3nc(NC(=O)C4CC4)sc32)s1,-121
O=C(CNC(=S)NC(=O)C1CCCCC1)c1ccccc1,-125.7
O=C(c1ccc(-n2cccn2)cc1)N1CCc2ccccc2C1,-63.2
CCCOc1ncnc2c1[nH]c1ccccc12,-142
CCc1ccc(NC(=O)c2cnccn2)cc1,-137.7
CC(=Nc1ccc(O)cc1)c1sc2ccccc2c1O,-187
CCOc1ccc(NC(=O)c2nsc(Cl)c2Cl)cc1,-117
N/C(COc1ncn(-c2ccccc2)n1)=N\S(=O)(=O)c1ccccc1,i
COc1ccc(-c2noc(-c3ccco3)n2)cc1OC,-110.3
O=C(Nc1cccc([N+](=O)[O-])c1)c1ccn[nH]1,-106
O=C(Nc1ccc(Cl)cc1Cl)c1ccc2ncsc2c1,-177.4
COc1ccc(N2CS(=O)(=O)/C(=C/N(C)C)C2=O)cc1,-93
COc1ccc(OC)c2nc(-c3cccnc3)ccc12,-67
CCOC(=O)c1cn[nH]c1NC(=S)Nc1ccc(Cl)cc1,-66
O=C1/C(=N\S(=O)(=O)c2cccs2)C([n+]2cccc(Cc3ccccc3)c2)=C([O-])c2ccccc21,i
COc1ccc2c(c1)CCC/C2=N\NC(=O)c1ccoc1C,-69.7
O=C(CCOc1ccccc1F)N1CCN(c2ccccc2O)CC1,-75.0
Cc1ccc(-c2noc(C3CCCN(C(=O)c4ccccc4Br)C3)n2)o1 (stereo not given),-92
CCc1ccc(NC(=O)Nc2ccsc2C(=O)OC)cc1,-65
C/C(=N\Nc1cccc(Cl)c1)c1ccncc1,-116.7
COc1cc(C(=O)Nc2ccc3nc(N4CCN(C)CC4)cc(C)c3c2)cc(OC)c1OC,-103
COc1ccc(C(=O)Nc2cccc(-c3nnc(-c4ccco4)o3)c2)cc1,-92.6
O=C(Nc1cccc2ncccc12)c1cc([N+](=O)[O-])ccc1Cl,-61.9
[O-][n+]1onc2c1CCc1nnccc1-2,-85.5
Cc1cc(C(=O)N/N=C/c2ccc(C)s2)n[nH]1,-97.3
SMILES,aSyn 5UTR act
COc1ccc2c(c1)CC/C(=C\Nc1ccc3c(c1)OCO3)C2=O,-197
COc1ccc2oc(=O)c(-c3nnc(N)s3)cc2c1,-97.0
CCCC(=O)Nc1ccc(NC(=O)c2cc3ccccc3o2)c(OC)c1,-222.5
CC(C)OC(=O)c1cc2ccccc2oc1=O,-66
O=[N+]([O-])c1ccccc1N/N=C/c1ccc2c(c1)OCO2,-95
O=C(/C=C/c1c(F)cccc1Cl)Nc1cccnc1,-111
O=C(NNC(=S)NC(=O)c1sc2ccccc2c1Cl)c1ccc(Cl)cc1,-67
CC1=NN(c2ccccc2)C(=O)/C1=C/c1c(O)n(-c2ccc(F)c(Cl)c2)[nH]c1=O,-105
COc1ccc(O)c(/C=N/Nc2nc3ccccc3[nH]2)c1,-81.2
C(=N\Nc1nc2ccccc2[nH]1)/c1ccncc1,-147.4
CCOC(=O)/C=C/c1ccc2oc3ccccc3c(=O)c2c1,-191
O=C(Nc1ccccc1Cl)c1cc(=O)c2ccccc2o1,-144.4
COc1ccc(C(=O)Nc2cc(-c3ccc(C)cc3)no2)cc1,-65
N#Cc1c(N)nc2c(c1N)CC(COc1ccccc1)O2 (stereo not given),-130
Clc1nccnc1N/N=C/c1ccc(Br)cc1,-106.0
COc1ccc(Oc2c(Cl)cnn(-c3ccc(Cl)c(Cl)c3)c2=O)cc1,i

# Screens (PubChem BioAssay)
